# Results published in PubChem BioAssay (EPA / NIEHS).
# Records with an inconclusive call do not appear. Calls of active or inactive are those of the source. How the source made its calls, unless noted: active means hit-call score of the fitted dose curve at least 0.9, where 1 is the maximum; inactive means score below 0.9.
# Legend:
# [1] = target: Steroid hormone receptor ERR1 (Homo sapiens) (UniProt P11474); assay: ATG_ERRa_TRANS: Attagene TRANS-FACTORIAL HepG2 Assay for human Estrogen-Related Receptor alpha (ERRa) (AID 2282971; active means hit-call score of the fitted dose curve at least 0.9, where 1 is the maximum); details: HepG2 Attagene TRANS reporter, ERRa transactivation
# In short: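 HepG2 cells transiently transfected with GAL4-UAS reporter units and chimeric NR-Gal4 constructs; after 24 hour compound incubation, reporter mRNA quantified by RT-PCR, fluorescent labelling and capillary electrophoresis, gain of signal versus DMSO.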
# [2] = BSK_3C_Vis: BioMAP Diversity Plus: 3C Assay for Morphology Visualization (AID 2283025); details: primary human endothelial cells (HUVEC);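 further: fitted both ways so gain or loss versus DMSO counts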
# In short: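 Morphology read by light microscopy serves as a background control for the multiplexed 3C assay in human umbilical vein endothelial cells, taken 24 h after dosing, with DMSO as the negative control and bidirectional curve fitting.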
# [3] = read-out: Transforming growth factor beta 1 (TGFb1), TGFB1 (gene 7040); assay: BSK_BE3C_TGFb1: BioMAP Diversity Plus: BE3C Assay for Transforming growth factor beta 1 (TGFb1) Biomarker Activity (AID 2283036;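 further: TGF-b1 protein level measured by ELISA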); details: primary human bronchial epithelial cells; actives raise or lower the signal
# In short: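 Bronchial epithelial primary cells are treated with test chemical, then TGF-b1 is quantified by ELISA after 24 hours. Values derive from bidirectional fitting against DMSO, with cytotoxicity checked by SRB staining in parallel cultures.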
# [4] = read-out: Transforming growth factor beta 1 (TGFb1), TGFB1 (gene 7040); assay: BSK_KF3CT_TGFb1: BioMAP Diversity Plus: KF3CT Assay for Transforming growth factor beta 1 (TGFb1) Biomarker Activity (AID 2283072); details: primary human keratinocytes with fibroblasts; actives raise or lower the signal
# In short: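 KF3CT co-culture (keratinocytes + fibroblasts), 24 h exposure → TGF-b1 ELISA → bidirectional fit, DMSO = baseline. Parallel SRB total-protein staining (0.1% SRB, 10% TCA fixation, 560 nm) for cytotoxicity.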
# [5] = BSK_SAg_SRB: Viability Assessment in the BioMAP Diversity Plus: SAg Assay (AID 2283096); details: primary human HUVEC with PBMC;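 further: cells read one day after compound addition; hits may be either gain or loss of signal compared with DMSO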
# In short: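 This overt-cytotoxicity endpoint quantifies protein in human endothelial/PBMC co-cultures at 24 h using SRB absorbance (560 nm) after trichloroacetic acid fixation. Values reflect signal change from the DMSO negative control, fitted bidirectionally.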
# [6] = BSK_BT_PBMCCytotoxicity: PBMC Cytotoxicity Assessment in the BioMAP Diversity Plus: BT Assay (AID 2284225); details: primary human B cells with PBMC;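 further: PBMC viability measured by Alamar Blue dye reduction fluorescence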
# In short: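 Viability by Alamar Blue reduction (6 h, ex/em 546/580 nm) after 90 h culture of SEB/TSST-1-activated PBMC (20 ng/mL each) given compound 1 h before activation. DMSO served as baseline for curve fitting.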
# [7] = read-out: Secreted IgG (sIgG), gene 3500; assay: BSK_BT_sIgG: BioMAP Diversity Plus: BT Assay for Secreted IgG (sIgG) Biomarker Activity (AID 2284226); details: primary human B cells with PBMC
# In short: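 Cells (B cells with peripheral blood mononuclear cells) are dosed, cultured 24 h, then supernatant IgG is measured by ELISA. DMSO serves as negative control; curves are fitted for signal increase.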
# [8] = read-out: Interleukin 6 (IL6), IL6 (gene 3569); assay: BSK_BT_xIL6: BioMAP Diversity Plus: BT Assay for Interleukin 6 (IL6) Biomarker Activity (AID 2284228); details: primary human B cells with PBMC
# In short: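 Human B cell/PBMC co-culture; secreted IL-6 quantified by Luminex xMAP 24 h after chemical dosing, fitted relative to DMSO. Parallel PBMC viability by Alamar Blue after 1 h pretreatment, 20 ng/mL SEB and TSST-1, 90 h incubation.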
# [9] = read-out: Interleukin 17A (IL17A), IL17A (gene 3605); assay: BSK_BT_xIL17A: BioMAP Diversity Plus: BT Assay for Interleukin 17A (IL17A) Biomarker Activity (AID 2284229); details: primary human B cells with PBMC
# In short: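 Co-culture of human B cells and PBMC, dosed for 24 h in 96-well format. Secreted IL-17A measured with Luminex xMAP; gain-direction fitting against DMSO as baseline.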
# [10] = read-out: Tumor necrosis factor (Homo sapiens) (UniProt P01375); assay: BSK_BT_xTNFa: BioMAP Diversity Plus: BT Assay for Tumor necrosis factor alpha (TNF-alpha) Biomarker Activity (AID 2284230); details: primary human B cells with PBMC
# In short: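 Endpoint derived in the positive direction versus DMSO vehicle. Cells: B cells together with PBMC, exposed 24 h before TNF-alpha in the medium was read on the Luminex xMAP platform.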
# [11] = read-out: Collagen I, COL1A1 (gene 1277); assay: BSK_MyoF_CollagenI: BioMAP Diversity Plus: MyoF Assay for Collagen I Biomarker Activity (AID 2284238); details: primary human lung fibroblasts
# In short: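 Primary human lung fibroblasts (MyoF system) treated 24 h; Collagen I quantified by ELISA and fitted in positive direction against DMSO. Parallel SRB total-protein staining assessed overt cytotoxicity.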
# [12] = read-out: Collagen III, COL3A1 (gene 1281); assay: BSK_MyoF_CollagenIII: BioMAP Diversity Plus: MyoF Assay for Collagen III Biomarker Activity (AID 2284239); details: primary human lung fibroblasts
# In short: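 Primary human lung fibroblasts (BioMAP MyoF system) exposed 24 h. Collagen III measured by ELISA; positive-direction fit relative to DMSO.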
# [13] = read-out: Interleukin 17F (IL17F), IL17F (gene 112744); assay: BSK_BT_xIL17F: BioMAP Diversity Plus: BT Assay for Interleukin 17F (IL17F) Biomarker Activity (AID 2284243); details: primary human B cells with PBMC
# In short: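 Human PBMC co-cultured with B cells, compound exposure 24 h; secreted IL-17F quantified by Luminex xMAP, referenced to DMSO control. PBMC viability measured in parallel by Alamar Blue reduction.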
# [14] = read-out: Actin alpha 1 (ACTA1), ACTA1 (gene 58); assay: BSK_MyoF_ACTA1: BioMAP Diversity Plus: MyoF Assay for Actin alpha 1 (ACTA1) Biomarker Activity (AID 2284244); details: primary human lung fibroblasts
# In short: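 Cells were exposed to chemical for 24 h before a-SMA levels were quantified by ELISA in human lung fibroblasts. Increases were fitted against DMSO as negative control; parallel SRB staining (0.1% after 10% TCA fixation, 560 nm) assessed cytotoxicity.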
# [15] = read-out: Interleukin 2 (IL2), IL2 (gene 3558); assay: BSK_BT_xIL2: BioMAP Diversity Plus: BT Assay for Interleukin 2 (IL2) Biomarker Activity (AID 2284245); details: primary human B cells with PBMC
# In short: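 The BT system combines human B cells with peripheral blood mononuclear cells. Twenty-four hours after chemical dosing, secreted IL-2 was measured with xMAP bead technology, and responses were analyzed as increases over DMSO controls.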
# [16] = read-out: Basic fibroblast growth factor (bFGF), FGF2 (gene 2247); assay: BSK_MyoF_bFGF: BioMAP Diversity Plus: MyoF Assay for Basic fibroblast growth factor (bFGF) Biomarker Activity (AID 2284246); details: primary human lung fibroblasts
# In short: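 Chemicals are added to human lung fibroblast cultures and incubated 24 h. bFGF is then measured by ELISA, while parallel cultures receive SRB staining for total protein as a cytotoxicity check. Data are fitted upward against DMSO.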
# [17] = read-out: Collagen IV, COL4A1 (gene 1282); assay: BSK_MyoF_CollagenIV: BioMAP Diversity Plus: MyoF Assay for Collagen IV Biomarker Activity (AID 2284247); details: primary human lung fibroblasts
# In short: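 Human lung fibroblast system, 24 h chemical exposure. Endpoint: Collagen IV by ELISA, upward fit vs DMSO.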
# [18] = read-out: Interleukin-8 (IL8), CXCL8 (gene 3576); assay: BSK_MyoF_IL8: BioMAP Diversity Plus: MyoF Assay for Interleukin-8 (IL8) Biomarker Activity (AID 2284261); details: primary human lung fibroblasts
# In short: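 Human lung fibroblast (MyoF system) cultures dosed for 24 h, then IL-8 measured by ELISA. Response taken relative to DMSO; parallel SRB total-protein staining for cytotoxicity.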
# Decorin, DCN (gene 1634) = assay: BSK_MyoF_Decorin: BioMAP Diversity Plus: MyoF Assay for Decorin Biomarker Activity (AID 2284265); details: primary human lung fibroblasts
# In short: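 Human lung fibroblast cultures were dosed for 24 h, and decorin was then measured by ELISA. Parallel cultures were stained with sulforhodamine B for total protein as a cytotoxicity check. Gain of signal was fitted relative to DMSO.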
# [19] = BSK_SAg_Proliferation: Cell Proliferation Assessment in the BioMAP Diversity Plus: SAg Assay (AID 2283095); details: primary human HUVEC with PBMC;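 further: relative cell number as total protein by SRB absorbance in sub-confluent culture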
# In short: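 Absorbance of sulforhodamine B at 560 nm reports total protein in a human vascular endothelial/PBMC co-culture after 96 h chemical exposure. Gain or loss of signal is fitted in both directions against DMSO.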
# Steroid hormone receptor ERR1 (Homo sapiens), sequence (P11474 whole entry, looked up, the tested form may be a part): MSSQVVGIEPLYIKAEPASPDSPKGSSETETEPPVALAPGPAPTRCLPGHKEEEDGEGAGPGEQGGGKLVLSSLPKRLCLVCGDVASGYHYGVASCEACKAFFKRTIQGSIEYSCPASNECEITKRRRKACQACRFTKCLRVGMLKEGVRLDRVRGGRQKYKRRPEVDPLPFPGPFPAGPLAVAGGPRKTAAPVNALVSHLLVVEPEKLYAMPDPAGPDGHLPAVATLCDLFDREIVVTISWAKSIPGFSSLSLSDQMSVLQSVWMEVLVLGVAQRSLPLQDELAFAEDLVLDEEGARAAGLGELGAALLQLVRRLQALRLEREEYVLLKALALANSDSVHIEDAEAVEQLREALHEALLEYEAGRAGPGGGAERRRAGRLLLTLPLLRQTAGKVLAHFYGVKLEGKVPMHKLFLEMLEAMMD
# Tumor necrosis factor (Homo sapiens), sequence (P01375 whole entry, looked up): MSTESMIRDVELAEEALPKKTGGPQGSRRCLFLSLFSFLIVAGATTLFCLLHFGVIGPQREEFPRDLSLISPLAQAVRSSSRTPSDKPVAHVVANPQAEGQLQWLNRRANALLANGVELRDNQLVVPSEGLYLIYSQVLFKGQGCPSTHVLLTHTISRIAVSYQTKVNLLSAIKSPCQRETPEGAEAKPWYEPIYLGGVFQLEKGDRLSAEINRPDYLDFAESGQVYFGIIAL
compound,measurement,setting,value
COc1cc(OC)c(OC)cc1C=O,outcome,[1],inactive
CCCCCCCCCCCC#N,AC50,[2],40.2 µM (active)
same,outcome,[3],inactive
same,outcome,[4],inactive
same,outcome,[5],inactive
same,outcome,[6],inactive
same,outcome,[7],inactive
same,outcome,[8],inactive
same,outcome,[9],inactive
same,outcome,[10],inactive
same,AC50,[11],20.6 µM (active)
same,AC50,[12],29.6 µM (active)
same,outcome,[13],inactive
same,AC50,[14],26.5 µM (active)
same,outcome,[15],inactive
same,AC50,[16],32.9 µM (active)
same,outcome,[17],inactive
same,outcome,[18],inactive
same,outcome,"Decorin, DCN (gene 1634)",inactive
CCc1cc(C)cc(CC)c1-c1c(OC(=O)C(C)(C)C)n2n(c1=O)CCOCC2,outcome,[2],inactive
same,outcome,[3],inactive
same,AC50,[4],20 µM (active)
same,outcome,[19],inactive
same,outcome,[5],inactive
same,outcome,[6],inactive
same,outcome,[7],inactive
same,outcome,[8],inactive
same,outcome,[9],inactive
same,outcome,[10],inactive
same,outcome,[11],inactive
same,outcome,[12],inactive
same,outcome,[13],inactive
same,AC50,[14],20 µM (active)
same,outcome,[15],inactive
same,outcome,[16],inactive
same,outcome,[17],inactive
same,outcome,[18],inactive
same,outcome,"Decorin, DCN (gene 1634)",inactive
N#Cc1cc(I)c(O)c(I)c1,outcome,[1],inactive
